PubChem BioAssay (Tox21)
Results filed as inconclusive are left out. The source made the active and inactive calls. The call rests on the fitted dose curve; in most records, active means well fitted activation curve with a large enough effect in the signal ratio in the repeat runs (not every such curve was filed as active); inconclusive means weak or mixed curves, or effect the other way; inactive means flat fitted curve, though single readings scatter; the % refers to the signal ratio.
On the % scale 0 is the no-effect control and ±100 the full control effect; potency means the concentration at half of the fitted maximal effect.

The compounds below were run against Estrogen receptor beta (Homo sapiens) (UniProt Q92731) (assay: qHTS assay to identify small molecule agonists of the estrogen receptor beta (ER-beta) signaling pathway (AID 1259377)). Conditions: ER-beta-UAS-bla HEK293T, beta-lactamase FRET ratio, 16 h; series mostly up to 92.4 µM; activation: at the top concentration.
Estrogen receptor beta (Homo sapiens), sequence (Q92731 whole entry, looked up): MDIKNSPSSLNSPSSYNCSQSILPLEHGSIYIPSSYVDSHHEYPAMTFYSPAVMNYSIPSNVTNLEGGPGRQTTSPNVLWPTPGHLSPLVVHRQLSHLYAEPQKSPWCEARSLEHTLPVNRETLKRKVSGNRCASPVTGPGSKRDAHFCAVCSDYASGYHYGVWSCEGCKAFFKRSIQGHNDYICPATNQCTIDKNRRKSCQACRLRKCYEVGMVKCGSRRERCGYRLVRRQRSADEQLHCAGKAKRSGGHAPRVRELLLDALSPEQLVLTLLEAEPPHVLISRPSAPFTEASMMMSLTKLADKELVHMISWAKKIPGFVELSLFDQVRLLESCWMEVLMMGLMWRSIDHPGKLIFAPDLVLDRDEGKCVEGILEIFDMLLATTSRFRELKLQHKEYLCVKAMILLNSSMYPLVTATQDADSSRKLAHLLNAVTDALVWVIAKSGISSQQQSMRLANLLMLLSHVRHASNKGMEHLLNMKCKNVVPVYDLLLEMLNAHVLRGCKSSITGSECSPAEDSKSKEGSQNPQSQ
Source text: U.S. Tox21 Program National Center for Advancing Translational Sciences [NCATS] NIH Chemical Genomics Center [NCGC] U.S. Environmental Protection Agency [EPA] National Institutes of Environmental Health Sciences [NIEHS] National Toxicology Program [NTP] U.S. Food and Drug Administration [FDA] Tox21 Assay Overview: Estrogen receptor (ER), a nuclear hormone receptor, plays an important role in development, metabolic homeostasis and reproduction. Two subtypes of ER, ER-alpha and ER-beta, have similar expression patterns with some uniqueness in both types. Endocrine disrupting chemicals (EDCs) and their interactions with steroid hormone receptors like ER causes disruption of normal endocrine function. To identify the compounds that activate ER signaling, an ER beta-UAS-bla GripTite cell line (Life technologies, Madison, WI, USA) containing a beta-lactamase reporter gene under the control of an Upstream Activator Sequence (UAS) was used to screen Tox21 10K compound library.
Tox21 Assay Protocol Summary: ER-beta-UAS-bla HEK293T cells were dispensed at 2,000 cells/5 uL of assay medium containing 2% charcoal stripped FBS per well into black wall/clear-bottom 1536-well plates using a Multidrop Combi (ThermoFisher Scientific, Waltham, MA) dispenser. After the assay plates were incubated at a 37C and 5% CO2 for 6 hr, 23 nL of compounds dissolved in DMSO, positive controls or DMSO only was transferred to the assay plate by a Pintool station (Kalypsys, San Diego, CA). The plates were incubated at 37C and 5% CO2 for 16 hr. Then 1 uL of LiveBLAzerTM B/G FRET substrate was added using a BioRAPTR FRD (Flying Reagent Dispenser, Aurora Discovery, San Diego, CA). After the plates were incubated at room temperature for 2 hours, fluorescence intensity was measured by an Envision plate reader (PerkinElmer, Shelton, CT).
For `CCNc1nc(Cl)nc(NC(C)(C)C)n1`, the Potency was 27.3 µM (active).
In the case of `BrCCc1ccccc1`, the “activation” value is reported as 1.92% (inactive).
For `CC#Cc1cc(C)nc(Nc2ccccc2)n1`, the “activation” value was 1.13% (inactive).
For `Cc1cc(OC(=O)N(C)C)nn1C(=O)N(C)C`, the “activation” value was -0.207% (inactive).
With `O=C(O)C(F)(F)C(F)(F)C(F)(F)C(F)(F)C(F)(F)C(F)(F)F` the “activation” value was -2.87% (inactive).
For `CCSC(=O)Cl`, the “activation” value was 0.482% (inactive).
For `CCCC(C)(COC(N)=O)COC(N)=O`, the “activation” value was -0.445% (inactive).
In the case of `N[C@@H](Cc1ccc(Oc2cc(I)c(O)c(I)c2)c(I)c1)C(=O)O`, the “activation” value is reported as 1.44% [at 42.5 µM] (inactive).
For `COc1cc(CCN)cc(OC)c1OC`, the “activation” value was -0.913% (inactive).
For `Cn1c(CCCC(=O)O)nc2cc(N(CCCl)CCCl)ccc21`, the “activation” value was 3.85% [at 42.5 µM] (inactive).
In the case of `CCC(C(N)=O)N1CCCC1=O` (stereo not given), the “activation” value is reported as -2.86% [at 42.5 µM] (inactive).
`CC(C)(N)Cc1ccccc1Cl` was tested, and the “activation” value was 4.99% [at 42.5 µM] (inactive).
`ClC1=C(Cl)C2(Cl)C(CBr)CC1(Cl)C2(Cl)Cl` (stereo not given) was tested, and the Potency was “inactive”.
With `NC(=O)OCCCc1ccccc1` the “activation” value was 1.9% [at 42.5 µM] (inactive).
With `CC[C@H](O)C(C[C@H](C)N(C)C)(c1ccccc1)c1ccccc1` the “activation” value was -2.05% (inactive).
With `CCOc1cc(OP(=S)(OC)OC)nc(CC)n1` the “activation” value was -0.796% (inactive).
In the case of `CC(C)[N+](C)(CCC(C(N)=O)(c1ccccc1)c1ccccc1)C(C)C`, the “activation” value is reported as -0.873% [at 42.5 µM] (inactive).
`CC(Cc1ccccc1)NCCn1cnc2c1c(=O)n(C)c(=O)n2C` (stereo not given) was tested, and the “activation” value was -1.08% (inactive).
In the case of `C[C@H](N)C(=O)c1ccccc1`, the “activation” value is reported as -3.09% (inactive).
For `O=C(O)CBr`, the “activation” value was -0.427% (inactive).
With `[P]#[In]` the “activation” value was 0.214% (inactive).
In the case of `CC(C)c1ccc(O)cc1`, the “activation” value is reported as 5.01% (inactive).
For `OCC(Cl)CCl` (stereo not given), the “activation” value was -3.94% (inactive).
In the case of `CCCN1CCC[C@@H]2Cc3[nH]ncc3C[C@H]21`, the “activation” value is reported as -7.5% [at 42.5 µM] (inactive).
`NNC(N)=O` was tested, and the “activation” value was -1.43% (inactive).
With `CC(C)(C)C(=O)C(Cl)Cl` the “activation” value was -0.353% (inactive).
`O=c1[nH]oc2c1CCNC2` was tested, and the “activation” value was -1.96% [at 42.5 µM] (inactive).
With `C[N+]1(C)CCCCC1` the “activation” value was 0.509% (inactive).
`CS(=O)(=O)Cl` was tested, and the “activation” value was -0.665% (inactive).
In the case of `Clc1nc(Cl)nc(Nc2ccccc2Cl)n1`, the “activation” value is reported as 9.38% (inactive).
In the case of `CC[C@@H](CO)NC(=O)[C@@H]1C=C2c3cccc4c3c(cn4C)C[C@H]2N(C)C1`, the “activation” value is reported as 5.25% [at 42.5 µM] (inactive).
For `ClC(Cl)(Cl)Cl`, the “activation” value was -0.387% (inactive).
In the case of `COC(=O)c1ccccc1CS(=O)(=O)NC(=O)Nc1nc(OC)cc(OC)n1`, the “activation” value is reported as 1.07% (inactive).
With `CCNc1nc(NCC)nc(SC)n1` the “activation” value was -1.42% (inactive).
For `CCN(CCO)CCn1c(Cc2ccccc2)nc2c1c(=O)n(C)c(=O)n2C`, the “activation” value was 8.55% [at 42.5 µM] (inactive).
In the case of `COP(=O)(OC)O/C(C)=C/C(=O)N(C)C`, the “activation” value is reported as 3.35% (inactive).
In the case of `c1ccc2c(c1)CCNC2`, the “activation” value is reported as -4.28% (inactive).
In the case of `Cc1ccc(S(=O)(=O)N[C@@H](CCCCN)C(=O)CCl)cc1`, the “activation” value is reported as 5.28% [at 42.5 µM] (inactive).
`CC(=NC#N)N(C)Cc1ccc(Cl)nc1` was tested, and the “activation” value was 0.22% (inactive).
`Oc1ccc(Cc2ccc(O)cc2)cc1` was tested, and the Potency was 5.49 µM (active).
